Bioassay records (PubChem)
Compounds with a hit are over-represented: about 1.3% of the library has one in this group of screens.
Bcl-xL primary – inhibitors of human Bcl-xL, primary screen, biochemical, fluorescence polarization, HTS; Bcl-2-like protein 1 (Homo sapiens), Q07817; AID 2129, 2009; GST-Bcl-xL / FITC-Bim BH3 peptide fluorescence polarization; 320,000 tested, 0.7% active; inhibition, % at 10.9 µM;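 active = inhibition above the mean of all tested compounds plus 3 SD, cutoff set per campaign, cut at about 30% in these data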;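 also: inhibitors lower millipolarization by displacing the labeled peptide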
Keap1 Nrf2 FP – Keap1-Nrf2 protein-protein interaction inhibitors, primary screen, biochemical, fluorescence polarization, single point; inhibition, % at 9.4 µM; 340,000 tested, 0.15% active; Kelch-like ECH-associated protein 1 (Homo sapiens), Q14145; Keap1 Kelch-Nrf2 peptide fluorescence polarization, 1536-well; in the data active = inhibition above about 12%;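 also: human Keap1 Kelch domain with fluorescein labeled Nrf2 9mer peptide probe; higher means more block of Keap1 binding to Nrf2 peptide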
eLon inh – inhibitors of E. coli Lon protease, primary screen, biochemical, fluorescence polarization; P0A9M0; 360,000 tested, 0.42% active; inhibition, % at 7.94 µM; AID 602123, 2011; purified E. coli Lon protease; in the data active = inhibition above about 13%, passing the limit was not always enough
GLD-1 RNA inh – GLD-1/TGE RNA complex disruptors, primary screen, biochemical, fluorescence polarization; Female germline-specific tumor suppressor gld-1 (Caenorhabditis elegans), Q17339; purified GLD-1 + fluorescein TGE RNA; inhibition, % at 5.96 µM; 320,000 tested, 0.44% active;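 active = percent inhibition above a per-plate cutoff, the plate mean of test compounds plus 3 SD, cut at about 30% in these data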
MCL1-BIM inh – inhibitors of MCL1 binding to BIM-BH3, primary screen, biochemical, fluorescence polarization; 320,000 tested, 0.68% active; inhibition, % at 10.9 µM; AID 2057, 2009; Induced myeloid leukemia cell differentiation protein Mcl-1 (Homo sapiens), Q07820; GST-MCL1 / FITC-Bim-BH3 fluorescence polarization;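 active = inhibition above the mean inhibition of all tested compounds plus 3 SD, set per campaign, cut at about 40% in these data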;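 also: higher means more loss of mP so more displacement of Bim peptide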
Target sequence (Q07820 whole entry, looked up): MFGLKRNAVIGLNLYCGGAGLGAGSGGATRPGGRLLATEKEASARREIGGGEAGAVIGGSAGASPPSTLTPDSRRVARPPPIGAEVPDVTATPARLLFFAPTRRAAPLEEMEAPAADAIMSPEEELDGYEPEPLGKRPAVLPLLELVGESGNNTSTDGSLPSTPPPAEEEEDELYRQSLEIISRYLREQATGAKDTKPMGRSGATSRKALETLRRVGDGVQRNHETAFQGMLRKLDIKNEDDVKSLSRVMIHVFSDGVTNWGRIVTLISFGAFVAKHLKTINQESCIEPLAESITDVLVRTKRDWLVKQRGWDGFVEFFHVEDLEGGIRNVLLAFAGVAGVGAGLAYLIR
C-LANA FP – inhibitors of KSHV C-LANA binding to DNA, primary screen, biochemical, fluorescence polarization, FAM-LBS DNA, MBP-C-LANA, single point. Kaposi's sarcoma herpesvirus LANA C-terminal domain (residues 932-1162) DNA binding. inhibition, % at 9 µM. 340,000 tested, 0.078% active. AID 504423, 2011;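 active = highest replicate inhibition at or above 60% at 9 µM, even if other replicates fall short; inactive = all replicates below 60% inhibition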
Bcl-xL conf – Bcl-xL inhibitors blocking Bim BH3 binding, confirmation, counter-screen for MCL1 inhibitor project, biochemical, fluorescence polarization | shares compounds with MCL1-BIM inh | inhibition, % at 10.9 µM | 1,700 tested, 54% active | GST-Bcl-xL / FITC-Bim BH3 peptide FP binding;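 active = inhibition above a cutoff equal to the mean inhibition of all tested compounds plus 3 SD, cut at about 30% in these data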
MCL1 BIM confirm – inhibitors of MCL1 binding to BIM-BH3, confirmation, biochemical, fluorescence polarization, triplicate; shares compounds with MCL1-BIM inh; GST-MCL1 / FITC-Bim-BH3 fluorescence polarization; inhibition, % at 10.9 µM; 1,700 tested, 61% active; AID 2168, 2009;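 active = inhibition above the average of all tested compounds plus 3 SD, cut at about 40% in these data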
Each line names hits and unclear results; the compound was inactive in the other large screens (follow-up assays come after a bar, where shown).

NS(=O)(=O)c1ccc(Sc2nc3ccccc3s2)c([N+](=O)[O-])c1	none
CCOC(=O)C1CCN(C(=O)Nc2ccc3c(c2)nc(C)n3C)CC1	none
O=C1C(=Cc2ccc(Br)o2)C(=O)c2ccccc21	Bcl-xL primary 47.5, Keap1 Nrf2 FP inconclusive, MCL1-BIM inh 92.0, C-LANA FP 105.5 | Bcl-xL conf 42.8 | MCL1 BIM confirm 63.9
CCOC(=O)C1CCCN(C(=O)c2cccc(S(=O)(=O)N(Cc3ccccc3)c3ccccc3OC)c2)C1 (stereo unspecified)	none
O=C1NC[C@@H](CCCCN2C[C@H](Cc3ccccc3)N(CCc3ccccc3)C(=O)C2=O)N(CCc2ccccc2)C1=O	none (no result: Bcl-xL primary, Keap1 Nrf2 FP, GLD-1 RNA inh, MCL1-BIM inh, C-LANA FP)
O=C(Nc1nc(-c2ccco2)c(-c2ccco2)s1)c1c(F)cccc1Cl	none
COCCn1c(C)c(C)c(S(=O)(=O)c2ccccc2)c1N	Bcl-xL primary 67.8, MCL1-BIM inh 72.3 | Bcl-xL conf 43.7 | MCL1 BIM confirm 61.6
CSc1cccc(NC(=O)C2CCCN(S(C)(=O)=O)C2)c1 (stereo unspecified)	none (no result: Bcl-xL primary, Keap1 Nrf2 FP, GLD-1 RNA inh, MCL1-BIM inh, C-LANA FP)
COC(=O)C1=C(C)N(CCCC(=O)O)C(=O)NC1c1ccc([N+](=O)[O-])cc1 (stereo unspecified)	none
N#Cc1c(-c2ccccc2)cc(-c2cccs2)nc1SCC(=O)O	none
Cc1ccc([C@@H]2C3COCC=C3C(C#N)=C(N)C2(C#N)C#N)o1 (stereo partly specified)	Bcl-xL primary 96, eLon inh 69, GLD-1 RNA inh 78, MCL1-BIM inh 105 | Bcl-xL conf 71 | MCL1 BIM confirm 74
CC(C)(C)C(=O)Nc1cccc(C(=O)Nc2cc(C(=O)O)cc(C(=O)O)c2)c1	none
COc1ccc(OC)c(N2C(=O)[C@@H]3C(c4ccccc4Cl)=NO[C@@H]3C2=O)c1	MCL1-BIM inh 53 | Bcl-xL conf inactive | MCL1 BIM confirm inactive
CCOc1ccc(C2C=C(c3ccccc3)Nc3nnnn32)cc1 (stereo unspecified)	none
CC(C)N1CC=C2C(C#N)=C(N)C(C#N)(C#N)[C@H](c3ccoc3)[C@H]2C1	Bcl-xL primary 157.6, GLD-1 RNA inh 85.0, MCL1-BIM inh 183.2 (no result: Keap1 Nrf2 FP, eLon inh, C-LANA FP) | Bcl-xL conf 78.4 | MCL1 BIM confirm 100.1
COc1cccc2c(=O)c3cccc(N)c3[nH]c12	Bcl-xL primary 63, MCL1-BIM inh 87 | Bcl-xL conf 44 | MCL1 BIM confirm 42
CC1CCCN(CC(O)COc2ccc(S(=O)(=O)N3CCCC3)cc2[N+](=O)[O-])C1 (stereo unspecified)	MCL1-BIM inh 54 | Bcl-xL conf inactive | MCL1 BIM confirm inactive
CCN(C(=O)COC(=O)c1cc2c(s1)CCCCC2)C1CCS(=O)(=O)C1 (stereo unspecified)	none
COc1cccc2c(=O)c3c([nH]c12)OC(C)(C)C3	none
Cc1cc(C)c2c(c1)NC(C(=O)O)C1CC=CC21 (stereo unspecified)	Bcl-xL primary 69.2, MCL1-BIM inh 114.7 | Bcl-xL conf 45.4 | MCL1 BIM confirm 91.8
O=C(O)c1ccc(S(=O)(=O)Nc2ccc(O)c(Sc3nc4ccccc4s3)c2)cc1	MCL1-BIM inh 42.5 | Bcl-xL conf inactive | MCL1 BIM confirm 59.3
Cn1cnnc1Sc1nc2ccccc2nc1NS(=O)(=O)c1ccccc1	none
Oc1oc(-c2ccc(Br)cc2)nc1/C=N/c1ccccn1	MCL1-BIM inh 69 | Bcl-xL conf inactive | MCL1 BIM confirm inactive
CCOC(=O)[C@]12CCC=C1N(Cc1ccccc1)C(=O)[C@H](CC(=O)NCC1CCCCC1)C2	none (no result: Bcl-xL primary, Keap1 Nrf2 FP, GLD-1 RNA inh, MCL1-BIM inh, C-LANA FP)
COc1cc2c(c(OC)c1O)C(=O)CO2	none
CCCCCCCCCCCC1=C(O)C(=O)C=C(O)C1=O	MCL1-BIM inh 52 | Bcl-xL conf 46 | MCL1 BIM confirm 76
